# Screens: PubChem, National Center for Advancing Translational Sciences (NCATS)
# A selection: hits, their analogues and other compounds. The true share with any hit is near 9.3%.
# Rab9 prom act: Rab9 promoter activation; Potency, µM (titrated, usually from 9.22 µM), without a hit: top-dose activation, negative = inhibition, hits mostly activators; Huh7 Rab9 promoter-luciferase reporter, luminescence, 24 h; 2.8% of 320,000 active; also: % of control where 0% means no effect; nearly all actives have a fitted effect of over 60% in size
#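 Cells were plated at 1500 per well in reduced-serum medium with 10% FBS and left 2 h. Compound in DMSO was then added for 24 h at 37 °C. Reporter signal was read by luminescence after 10 min with luciferase detection reagent.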
# SMN2 splice up: enhancers of SMN2 splice variant expression; 2.8% of 210,000 active; Potency, µM (highest dose often 46.1 µM), without a hit: at the top dose activity change, positive = activation, usual class: activators; HEK293 SMN2-luciferase splicing reporter, luminescence, 30-36 h; also: % of control where 0% means no effect; nearly all actives have a fitted effect of over 55% in size
#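 qHTS luciferase splicing reporter: luminescence rises when SMN2 exon 7 is included in transfected HEK293 cells. Compound exposure lasted 30-36 h at 37C, with 4.5 mM final sodium butyrate as control, followed by a ONE-Glo read.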
# NPC1 promoter act: activates the NPC1 promoter; 2.4% of 320,000 active; Huh7 NPC1 promoter luciferase reporter, 24 h; Potency, µM (titrated, usually from 9.22 µM), inactives show at the highest dose activation, most hits filed as activators; also: % of control where 0% means no effect; nearly all actives have a fitted effect of over 60% in size
#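 In 1536-well qHTS, Huh7 cells harboring an NPC1 promoter–luciferase construct received compound for 24 h; activation was quantified by luminescence following luciferase reagent addition.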
# ELG1 repair inh: inhibitors of ELG1-dependent DNA repair in HEK293T cells | HEK293T ELG1-luciferase reporter, luminescence, 16 h; DNA damage induced by 5-fluorouridine | Potency, µM (doses to about 46.1 µM), for inactives: at the highest dose activity change, negative = inhibition, actives largely listed as inhibitors | 2.3% of 330,000 active; also: % is scaled to controls: 0 for no effect and ±100 for the full control effect; nearly all actives have a fitted effect of over 55% in size
#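 5-Fluorouridine DNA damage + compound/DMSO, 2,000 cells/well, 16 h, 37 °C/5% CO2. ONE-Glo, 30 min RT, luminescence. Readout = decrease in reporter signal.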
# FLuc counter: firefly luciferase modulation, counter-screen for miR-21 project. P08659. purified FLuc, Km substrates, luminescence inhibition. Potency, µM (doses to about 57.5 µM), inactives show at the highest dose activity change, negative = inhibition, usual class: inhibitors. 6.9% of 360,000 active;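 also: plate controls were vehicle for no effect and reference inhibitor for full effect; nearly all actives have a fitted effect of over 55% in size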
# Target sequence (P08659 whole entry, looked up): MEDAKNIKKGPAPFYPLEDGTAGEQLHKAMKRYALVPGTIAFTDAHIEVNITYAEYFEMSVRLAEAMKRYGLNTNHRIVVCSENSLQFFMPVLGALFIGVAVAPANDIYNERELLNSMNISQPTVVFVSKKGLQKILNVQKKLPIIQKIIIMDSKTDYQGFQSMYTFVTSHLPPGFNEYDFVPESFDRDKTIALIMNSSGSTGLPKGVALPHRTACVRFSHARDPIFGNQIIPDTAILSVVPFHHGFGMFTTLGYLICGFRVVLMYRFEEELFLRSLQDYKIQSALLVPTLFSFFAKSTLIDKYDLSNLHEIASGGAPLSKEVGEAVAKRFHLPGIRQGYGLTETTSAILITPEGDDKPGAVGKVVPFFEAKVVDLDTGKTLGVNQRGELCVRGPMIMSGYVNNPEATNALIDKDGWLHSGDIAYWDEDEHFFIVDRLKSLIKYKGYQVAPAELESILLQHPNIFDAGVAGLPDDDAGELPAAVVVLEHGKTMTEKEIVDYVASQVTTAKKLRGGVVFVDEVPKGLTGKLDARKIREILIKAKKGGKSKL
#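 Purified P. pyralis luciferase (10nM final) with 10uM D-luciferin and 10uM ATP (Km levels) in 50mM Tris acetate pH 7.5, 10mM Mg acetate, 0.01% Tween-20, 0.05% BSA; qHTS 6-point titration, ~60 µM downward; luminescence read.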
# ELG1 genotox: induces genotoxicity in HEK293T cells with luciferase-tagged ELG1. HEK293T ELG1-luciferase reporter, luminescence, 16 h. Potency, µM (series often up to 46 µM), for the others: top-dose activity change, positive = activation, hits mostly activators. 1.3% of 330,000 active. AID 504466; also: % of control where 0% means no effect; nearly all actives have a fitted effect of over 60% in size
#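 HEK293T cells expressing luciferase-tagged ELG1 were treated with compound or DMSO for 16 hr at 37°C. Luciferase activity was then read after 30 min with ONE-Glo at room temperature; rising signal flags genetic stress.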
# An asterisk follows results filed as active; ? = inconclusive; . = no result shown; [ ] = dose if it differs, or a comment. Calls follow the shape of the dose curve; as a rule, active = well fitted curve in the direction sought with a large enough effect; inconclusive = small, poorly fitted or top-dose-only effect, or another doubt; inactive = no such curve, though single readings can be large; an effect the other way counts as inactive or inconclusive. Potency is read from the fitted curve at half-maximal effect.
SMILES,Rab9 prom act,SMN2 splice up,NPC1 promoter act,ELG1 repair inh,FLuc counter,ELG1 genotox
CC(=O)c1c(C)[nH]c(C(=O)OCc2ccc(F)cc2Cl)c1C,-12.3%,-44.0%,-7.8%,9.2µM*,-4.6%,2.2%
CCC(=O)c1ccc(OCCSc2ncccn2)cc1,2µM*,7.94µM*,3.98µM*,?,19µM*,3.66µM*
O=C(N/N=C/c1ccc2c(c1)OCO2)c1ccc2c(c1)OCCO2,?,11.2µM*,?,?,1.9µM*,?
CCOc1ccccc1C(=O)NCc1ccc2c(c1)CCN2C(=O)c1ccccc1,.,.,.,.,-16.8%,.
CCN(CC)CCCNc1nc2cc(OC)c(OC)cc2c2nc(-c3cccnc3)nn12,-11.5%,?,-10.2%,-17.1%,2.7%,5.9%
O=[N+]([O-])c1cccc(CSc2nc3ccccc3[nH]2)c1,26.9%,-15.4%[1.84 µM],17.0%,?,?,7.0%
C=CCn1c(=O)c(C(=O)Nc2ccccc2S(N)(=O)=O)c(O)c2ccccc21,3.16µM*,.,2.51µM*,?,?,?
O=C(Nc1ccc(F)cc1)c1cn(-c2ccccc2)nc1-c1ccncc1,-1.3%,-6.8%,-7.9%,20.6µM*,-4.1%,-7.0%
COc1cc(/C=C2\SC(=S)N(CCC(=O)Nc3ccc(O)cc3)C2=O)cc(OC)c1OC,-8.1%,.,-8.1%,23.1µM*,4.2%,0.3%
C/C(=N/OCC(=O)Nc1ccccc1)c1cccs1,?,-16.6%,?,?,9.53µM*,?
COCCn1c(C)cc(C(=O)CSc2cc(C)c3ccccc3n2)c1C,11.0%,-14.1%,1.5%,-22.1%,13.5µM*,1.1%
COCCSc1ccccc1C(=O)N1CCc2ccccc21,-2.3%,.,-5.0%,1.6%,-1.7%,-0.9%
Cc1ccc(NC(=O)/C=C/c2ccc([N+](=O)[O-])s2)c(C)c1,-38.8%,-102.2%,-17.4%,?,1.9%,?
CCn1c(CCNC(=O)c2cccs2)nnc1SCC(=O)Nc1ccc(Cl)cc1,-3.4%,-22.4%,-0.3%,6.0%,16.9µM*,11.8%
FC(F)(F)c1cc(CO[C@@H]2CCCN[C@@H]2c2ccccc2)cc(C(F)(F)F)c1,-2.7%,.,-5.2%,-6.4%,-0.1%,-0.5%
Cc1nc(N)sc1-c1csc(Nc2ncccn2)n1,0.562µM*,5.62µM*,?,?,3.01µM*,23.1µM*
COc1ccccc1NC(=O)C1CCN(c2ncnc3c2nc2n3CCCCC2)CC1,0.2%,.,-1.2%,9.2µM*,-11.8%,-0.1%[9.26 µM]
COc1cccc(-c2nnc(-c3ccco3)o2)c1,2.51µM*,11.2µM*,2.51µM*,?,9.53µM*,?
Cc1ccc(NC(=O)CN2CCc3cc4c(cc3C2C)OCCCO4)cc1 (centres undefined),2.6%,.,1.3%,18.3µM*,3.2%,-3.2%
CCOc1ccc(C(=O)N/N=C(\c2ccccc2)c2ccccn2)cc1,-19.2%,-63.4%,-21.8%,?,19µM*,5.9%
c1ccc(OCc2nc(-c3cccs3)no2)cc1,3.16µM*,?,3.55µM*,?,7.57µM*,12.6µM*
Cc1cc(NC(=O)CSc2nc(-c3ccccc3C)nc3c2c(=O)n(C)c(=O)n3C)no1,.,.,.,.,2.8%,.
COc1cc(OC)cc(-c2c(C#Cc3ccsc3)c3cc(Br)ccc3n2C)c1,1.2%,.,-0.9%,8.6%,-2.1%,-0.1%
O=C(O)c1cn(-c2ccccc2)nc1-c1ccncc1,-2.5%,?,0.3%,-1.3%,?,0.6%
CC(C)(C)Cc1nnc(NC(=O)CSc2ccccc2)s1,?,.,?,?,?,10.0%
SMILES,Rab9 prom act,SMN2 splice up,NPC1 promoter act,ELG1 repair inh,FLuc counter,ELG1 genotox
O=C(OCc1nc2ccccc2s1)c1cnccn1,4.0%,-4.0%,-2.1%,?,10.7µM*,?
CCN(CC)c1ccc(/C=C2/C(=O)ON=C2C)cc1,-2.5%,-2.4%,-2.2%,?,12µM*,5.8%
COCCNC(=O)C(c1ccc(C)o1)N(Cc1ccco1)C(=O)c1snc(C(N)=O)c1N (centres undefined),-0.8%,-1.5%,-3.4%,-28.0%,-0.1%,-2.0%
Cc1noc(C)c1COc1cccc(C(=O)N(C)Cc2nc3ccccc3c(=O)[nH]2)c1,-4.9%,.,-3.9%,-1.6%,7.4%,1.1%
CC(C)CCN1C(=O)c2ccc(C(=O)Nc3ccc(O)cc3C(=O)O)cc2C1=O,2.4%,.,0.7%,0.5%,19µM*,-0.5%
CCN(C(=O)CN1C(=O)/C(=C/c2ccccc2F)SC1=S)C1CCS(=O)(=O)C1 (centres undefined),-5.0%,.,-6.5%,-23.1%,?,-7.1%
O=[N+]([O-])c1ccc(O)c(C2=NNC(c3ccccc3F)C2)c1 (centres undefined),0.316µM*,.,1µM*,?,3.38µM*,5.3%
Cc1ccc(S(=O)(=O)N2CCN(c3ccc(C(=O)N4CCOCC4)cc3[N+](=O)[O-])CC2)cc1,-2.1%,-45.3%,-1.2%,18.4µM*,-1.8%,-4.0%
C=CCOc1ccc(CNc2nccs2)cc1OCC,-1.9%,-24.1%,-2.0%,-2.5%,-17.9%,2.4%
COc1ccc(NC(=O)n2nc(OC(=O)c3cccs3)cc2N)cc1,12.9%,.,11.6%,?,16.9µM*,?
COc1ccc2c(c1)C(=O)[C@H](OC(=O)NS(=O)(=O)c1ccc(C)cc1)[C@@H](c1ccc(OC)c(Br)c1)O2,.,-6.9%,.,.,.,.
CC(C)CC(=O)Nc1ccc2oc(-c3ccncc3)nc2c1,?,4.3%,?,?,15.1µM*,13.8%
CCN1C(=O)c2ccc(C(=O)O)cc2C1=O,-2.0%,2.2%,-1.5%,2.1%,-0.6%,0.9%
Cc1nc(SCC(=O)N2CCN(C(=O)c3cccs3)CC2)c2c(C)c(C)sc2n1,2.1%,.,-5.8%,?,4.4%,-3.5%
O=C(O)c1ccc(Nc2nc3c(s2)CCCC3)cc1,0.0398µM*,0.631µM*,-27.8%,?,0.301µM*,?
CN(C)c1ccc(/C=C2\N=C(C(C)(C)C)OC2=O)cc1,-3.7%,.,1.1%,6.4%,1.51µM*,-0.5%
CC(C)CC(OC(=O)c1nsc(Cl)c1Cl)C(=O)NC1CCCC1 (centres undefined),-1.5%,.,3.1%,-0.6%,-0.7%,-0.1%
COc1ccc(NC(=O)c2sc3nc(N4CCOCC4)c4c(c3c2N)CC(C)(C)OC4)c(OC)c1,-8.5%,.,-5.8%,?,0.0%,4.3%
O=c1c2ccccc2nc(N/N=C/c2ccc(O)cc2)n1O,0.0%,12.7%,0.5%,?,2.39µM*,-0.6%
Cc1nc(N)sc1-c1csc(Nc2cccc(O)c2)n1,3.5%,.,3.55µM*,-27.0%,10.7µM*,?
COc1ccc(/C=C2\SC(N3CCCCC3)=NC2=O)cc1OC,-4.9%,.,0.8%,?,10.7µM*,?
